Out of some 16,000 compounds screened, about 2,600 (16%) were called active. Inconclusive results (about 20%) are left out. Calls come from the whole dose curve; as a rule, active = well fitted curve in the direction sought with a large enough effect; inconclusive = small, poorly fitted or top-dose-only effect, or effect the other way; inactive = no such curve, though single readings can be large or run the other way. Only a sample is shown.
target: Cytochrome P450 2D6 (Homo sapiens) (UniProt P10635); test: Cytochrome panel assay with activity outcomes; settings: recombinant CYP, pro-luciferin dealkylation, luminescence, p450-cyp2d6; series mostly up to 57.1 µM
% is set by controls: 0 for no effect and ±100 for the full control effect.

Cytochrome P450 2D6 (Homo sapiens), sequence (P10635 whole entry, looked up): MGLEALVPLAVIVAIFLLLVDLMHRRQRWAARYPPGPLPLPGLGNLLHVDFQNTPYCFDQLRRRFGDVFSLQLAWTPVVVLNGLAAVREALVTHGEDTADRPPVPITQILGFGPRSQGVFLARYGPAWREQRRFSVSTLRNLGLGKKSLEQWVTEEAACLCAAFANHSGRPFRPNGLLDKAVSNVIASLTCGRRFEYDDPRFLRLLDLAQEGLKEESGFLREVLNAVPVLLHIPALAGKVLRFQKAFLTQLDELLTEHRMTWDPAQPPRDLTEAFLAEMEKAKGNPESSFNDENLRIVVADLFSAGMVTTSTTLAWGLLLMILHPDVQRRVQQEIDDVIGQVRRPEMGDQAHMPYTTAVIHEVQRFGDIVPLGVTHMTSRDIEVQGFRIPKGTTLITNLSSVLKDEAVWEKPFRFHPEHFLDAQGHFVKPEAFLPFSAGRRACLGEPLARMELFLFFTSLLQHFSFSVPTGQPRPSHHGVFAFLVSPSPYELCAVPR

AC50, active:
Cc1cnc(CNc2ncnc3ccc(-c4ccccc4Cl)cc23)cn1 15.8 µM
O=[N+]([O-])C(/C=C(\Cl)[N+](=O)[O-])=C1N(Cc2ccc(Cl)nc2)CCN1Cc1ccc(Cl)nc1 15.8 µM
Cc1c(-c2ccccc2)oc2c(C(=O)OCCN3CCCCC3)cccc2c1=O 7.94 µM
CC(=O)c1cccc(NC(=O)CSCc2ccccc2)c1 14.1 µM
COc1ccccc1-c1nccc(-n2ccnc2)n1 15.8 µM

AC50, inactive:
O=C(c1cnccn1)N1CCC2(CCN(Cc3nccs3)CC2)CC1
Cc1nc(Sc2ccccc2)c(C#N)cc1-c1ccccc1
CN(/C=C/C(=O)C(F)(F)F)Cc1ccccc1
Cc1cc(Nc2ccc(Cl)cc2)nc(N)n1
CN(C)CCNC(=S)Nc1cccc(Cl)c1
COCCn1c(=O)c(-c2cccc(C#N)c2)nc2cnc(N3CCN(C)CC3)nc21
COc1ccc(CNC(C)(C)C)cc1Cl
COC(=O)C1(CC(C)C)C=C2C(=C(c3ccccc3)C(=O)C2C)CN1 (configuration not stated)
COC(=O)c1[nH]c2cc(OC)ccc2c1NC(=O)CCN1CCSCC1
COc1ccc(-n2c(=O)c(C)nc3cnc(Nc4ccccc4)nc32)cc1
CN(C)c1ncc2nc(-c3ccc(F)cc3)c(=O)n(Cc3ccc(F)cc3)c2n1
C[N+]1(CCOc2ccc([N+](=O)[O-])cc2)CCOCC1
COc1cc(/C=C\c2ccc(OC)cc2OC)cc(OC)c1
Cc1ccc(Cl)c(Nc2ccccc2C(=O)O)c1Cl
COc1cccc(Nc2ncc3nc(C)c(=O)n(CCC#N)c3n2)c1
CC(=O)N1CCC2(CC1)CCN(c1ccc(-c3ccccc3)cc1)CC2
O=[N+]([O-])c1ccc(C=Nc2ccc(Cl)cc2Cl)s1
CCNC(=S)N1CC(C)OC(C)C1 (configuration not stated)
COC(=O)[C@@]1(Cc2ccc(OC)cc2)[C@H]2c3cc(C(=O)N4CCCC4)n(CCc4c[nH]c5ccc(O)cc45)c3C[C@H]2CN1C(=O)c1ccccc1
Oc1ccc(Br)cc1CNn1cnnc1
CC(C)C[C@H](NC(=O)[C@@H](O)[C@@H](N)Cc1ccccc1)C(=O)O
COc1ccc(C(=O)Nc2cc(Cl)ccc2OC(=O)c2ccc(OC)cc2)cc1
CC(=O)/C=C/c1ccc2ccccc2n1
O=C(N/N=C/c1ccc(O)cc1)c1csc2ccccc12

activity, negative = inhibition, inactive:
Cc1ncc(COP(=O)(O)O)c(C)c1O 11.2% [at 11.4 µM]
CCOC(=O)N/N=C1/C[C@@H](O)[C@@H](O)[C@@H]2[C@@H]3C(=O)N([C@@H](C)c4ccccc4)C(=O)[C@H]3CC[C@@H]12 0.427% [at 11.4 µM]
Cc1ccc([C@@]2(C)CC/C(=N/N=C3\CC[C@](C)(c4ccc(C)c(C)c4)c4cc(C)c(C)cc43)c3cc(C)c(C)cc32)cc1C -2.73% [at 11.4 µM]

Source: PubChem BioAssay AID1851 (National Center for Advancing Translational Sciences (NCATS), 2009)
